hcDAF12 agonist: H. contortus DAF-12 activation, primary screen | AID 652067 | HEK293 hcDAF-12 lit1-tk-luc reporter, luminescence; 0% DMSO, 100% Δ7-dafachronic acid | activation, % at 6.8 µM | 370,000 compounds, 1.4% hits;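 active = activation above the mean of all tested compounds plus 3 SD, cut at about 5.5% in these data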;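 also: 100% = response to 3 µM Δ7-dafachronic acid high control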
hgDAF12 agonist: hgDAF-12 agonism, primary luciferase screen | activation, % at 6.8 µM | HEK293 GAL4-hgDAF12 UAS-luciferase reporter, agonist luminescence; normalized to butyrate control | AID 687014 | 370,000 compounds, 1.8% hits;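 active = activation above a cutoff set at the mean of all screened compounds plus 3 SD, cut at about 10% in these data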;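 also: 0% = DMSO wells and 100% = sodium butyrate wells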
ssDAF12 agonist: activators of S. stercoralis DAF-12 nuclear receptor; HEK293 ssDAF-12/GRIP1 lit1-tk-luc reporter, luminescence; % of 3 µM dafachronic acid response; activation, % at 6.8 µM; 370,000 compounds, 1% hits;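 active = activation above the mean over all tested compounds plus 3 SD, cut at about 0.9% in these data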;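 also: 0% = DMSO-only wells and 100% = 3 µM delta7-dafachronic acid wells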
DAX1 inh-1: DAX1 (NR0B1) inhibition, primary screen; HEK293T StAR-luciferase reporter, SF-1/DAX-1 repression relief; inhibition, % at 6.8 µM; 370,000 compounds, 1.1% hits;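 active = inhibition above the mean over all tested compounds plus 3 SD, cut at about 3.6% in these data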;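 also: 0% = DAX-1 cells with DMSO and 100% = cells lacking DAX-1 with DMSO; higher inhibition means more luminescence from relief of DAX-1 repression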
DAX1 inh-2: NR0B1 (DAX1) inhibition; P51843; HEK293 Gal4-DAX1 luciferase reporter, luminescence; inhibition, % at 6.75 µM; 340,000 compounds, 0.99% hits; AID 504766;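 active = inhibition above the mean over all tested compounds plus 3 SD, cut at about 4.2% in these data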;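 also: 0% = DAX1-transfected cells with DMSO and 100% = empty-vector control cells with DMSO; inhibition shows as a rise in luminescence from relieved DAX1 repression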
LXRb hcDAF ctr: activates human LXR-beta, counter-screen for hcDAF-12 agonists. shares compounds with hcDAF12 agonist. HEK293 Gal4-LXR tk-luc reporter, luminescence, 24 h; normalized: DMSO 0%, positive control 100%. activation, % at 6.8 µM. 3,400 tested, under 10 active;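 active = mean percent activation of the reporter above a cutoff set as the average over tested compounds plus their standard deviation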
Target sequence (P55055 whole entry, looked up, the tested form may be a part): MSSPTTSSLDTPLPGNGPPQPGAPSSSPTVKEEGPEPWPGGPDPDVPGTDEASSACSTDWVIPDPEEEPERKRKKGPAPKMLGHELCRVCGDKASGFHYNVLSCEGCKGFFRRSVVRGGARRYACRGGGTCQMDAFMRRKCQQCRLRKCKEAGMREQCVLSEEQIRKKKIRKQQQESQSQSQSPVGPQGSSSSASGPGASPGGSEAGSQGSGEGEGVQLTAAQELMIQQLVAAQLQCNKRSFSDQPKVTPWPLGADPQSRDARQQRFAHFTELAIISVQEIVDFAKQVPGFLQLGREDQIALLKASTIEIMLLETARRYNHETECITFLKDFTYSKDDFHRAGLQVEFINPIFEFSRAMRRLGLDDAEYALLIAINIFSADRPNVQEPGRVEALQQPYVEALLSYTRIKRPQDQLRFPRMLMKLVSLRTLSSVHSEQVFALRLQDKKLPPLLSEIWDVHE
hcDAF12 conf: hcDAF-12 agonism, confirmation assay; HEK293 hcDAF-12 lit1-tk-luc reporter, luminescence; % of Δ7-dafachronic acid response; activation, % at 6.8 µM; 3,400 compounds, 61% hits; shares compounds with hcDAF12 agonist;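 active = mean activation across triplicate tests above the threshold derived from the earlier primary screen, cut at about 5.5% in these data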;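 also: 0% = DMSO only wells and 100% = 3 µM Δ7-dafachronic acid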
* hit, by the source's call; x = not tested or not shown. Rows were chosen to be rich in hits. Some 4.1% of all compounds tested hit in one or more screens of this group.

SMILES | hcDAF12 agonist | hgDAF12 agonist | ssDAF12 agonist | DAX1 inh-1 | DAX1 inh-2 | LXRb hcDAF ctr | hcDAF12 conf
CCn1c(Cc2cccs2)nnc1SCC(=O)c1ccc(Cl)cc1 | -3 | -1 | 0 | 1 | x | x | x
Cc1cc(C(=O)OCC(=O)N(C)c2ccccc2)c(C)o1 | -2 | 1 | -1 | 1 | 0 | x | x
CN1/C(=C/C(=O)C2CCC2)Sc2ccccc21 | 8.1* | 12* | 0 | 3 | 0 | 0 | 4
Cc1c(C(=N)C(C#N)C#N)c(=N)oc2c1ccc1ccccc12 | 8.2* | 3 | 1 | 0 | 0 | 0 | 8.1*
COc1ccc(/C=[N+](\[O-])C2N(c3ccccc3)C(=S)SC2(C)C)cc1OC (configuration not stated) | 9.3* | 3 | -1 | 0 | 2 | 0 | 0
O=C(O)c1ccc(S(=O)(=O)N(Cc2ccccc2)C2CCCCC2)cc1 | 0 | -1 | -1 | 0 | 1 | x | x
CCC[C@@H](/C=C/C(=O)OC(C)(C)C)Sc1ccc(C(C)(C)C)cc1 | -2 | -3 | 0 | 0 | x | x | x
C#CCSc1nnnn1-c1ccc(Br)c(C)c1 | 10* | 4 | 0 | 0 | -1 | 0 | 5
CNC(=O)c1cc2c(ccc3ccccc32)o1 | 7.9* | 4 | -1 | 0 | 0 | 0 | 1
O=C(Nc1ccc(F)cc1)c1ccccc1NC(=O)C1CCCCC1C(=O)O (configuration not stated) | 0 | 2 | -1 | 1 | 0 | x | x
COc1cc(NC(=O)Cn2ccsc2=N)c(C)cc1[N+](=O)[O-] | 1 | 5 | -1 | -2 | 1 | x | x
Cc1nc(N2CCOCC2)nc(Oc2ccccc2F)c1[N+](=O)[O-] | 0 | -1 | -1 | 0 | -1 | x | x
Cc1cccc(-c2nc3ccccc3c(=O)n2N)c1 | 1 | -1 | -1 | 0 | 1 | x | x
O=S(=O)(CC1NCc2ccccc21)NCc1ccc(F)cc1 (configuration not stated) | 2 | 1 | 1 | 0 | x | x | x
O=C(NNC(=O)[C@@H]1CCCC[C@@H]1C(=O)O)c1cccs1 | 1 | 3 | -1 | 0 | 0 | x | x
COc1ccc(CNCc2cc3c(cc2[N+](=O)[O-])OCO3)cc1 | 9.4* | 3 | 1 | 1 | 0 | 0 | 0
C#CCNC(=O)C[C@@H]1C[C@]2(C(=O)OCC)CCC3=C2N(CCC3)C1=O | -1 | 4 | -1 | 1 | x | x | x
NC(=S)N/N=C/c1ccc(-c2ccc(Cl)c(Cl)c2)o1 | 7.1* | 6 | 1.4* | -1 | 1 | 0 | 9.9*
Cc1cc(NC(=O)COC(=O)c2oc3c(Cl)cccc3c2C)no1 | 6.8* | 2 | 0 | 0 | 3 | 0 | 3
O=C(CN1CCc2ccccc2C1)c1cccs1 | 6.9* | 1 | 1 | 1 | 0 | 0 | 4
Cc1c(C(=O)NC2CCCCC2)oc2ccc(F)cc12 | 18* | 10* | 1 | 1 | 4 | 1 | 8.3*
Cc1ccc(S(=O)(=O)N2CCOCC2)cc1C(=O)Nc1nc2ccccc2[nH]1 | 7.9* | 3 | 0 | 2 | 0 | 0 | 5
O=C(c1cc(COc2ccc(F)cc2F)on1)N1CCN(C(=O)c2ccco2)CC1 | -2 | 0 | -1 | -2 | 0 | x | x
COc1ccc(/C=N/NC(=O)c2cccc(Br)c2)cc1CN1CCOCC1 | -2 | 1 | -1 | 0 | 1 | x | x
COc1ccccc1CN1CCN(Cc2nc(-c3cccs3)no2)CC1 | 1 | 3 | -1 | 1 | 0 | x | x
Cc1oc(-c2ccccc2)nc1C(=O)Nc1nccs1 | 8.7* | 6 | 1 | 2 | 2 | 1 | 8.5*
O=c1c2cc(Cl)ccc2[nH]c(=S)n1Cc1cccs1 | 6.7* | 0 | 0 | 1 | 2 | 0 | 4
CN[C@H]1C[C@H]2c3[nH]c4ccccc4c3CCN2C(=O)[C@H]1[C@H](C)O | 8.1* | 4 | 0 | 2 | 0 | 0 | 3
Cc1cccc(/C=N/c2sc3c(c2C#N)CCN(Cc2ccccc2)C3)c1O | 14* | 0 | 1 | 0 | 3 | 0 | 6.7*

Screening results from PubChem.
